Source: PubChem BioAssay
Active and inactive are the calls of the source.

How the values were obtained:
[1] = test system: PRMT1 (protein arginine N-methyltransferase 1); assay: PRMT1 binders on small-molecule microarrays, primary screen, biochemical, small-molecule microarray, 635 nm fluorescence (AID 1088); details: small-molecule microarray binding, higher = more signal;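 also: binding of Prmt1 protein to compounds spotted on small-molecule microarray slides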
[2] = yeast growth modulation, basal conditions, primary screen, YJM789 clinical isolate, OD600, 24 h (AID 1089);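 also: growth of clinical yeast isolate S. cerevisiae YJM 789 seeded 1000 cells per well; test concentration not given here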; details: S. cerevisiae YJM789 growth, higher = more signal, called active from +8 up or from −8 down
[3] = fission yeast growth modulation, primary screen, strain 972, OD600, 24 h, no modulator (AID 1090);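 also: basal condition with compound alone and no growth modifier present; test concentration not given here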; details: S. pombe 972 growth, higher = more signal, called active from +8 up or from −8 down
[4] = S. cerevisiae growth modulation with rapamycin, primary screen, strain BY4716, OD600, 96 h (AID 1091); details: higher = more signal, called active from +8 up or from −8 down; also: test concentration not given here
[5] = target: Torsin-1A-interacting protein 2 (Homo sapiens) (UniProt Q8NFQ8); assay: LULL1 binders on small-molecule microarray, primary screen, cell lysate, human LULL1 lysate, 635/667 nm fluorescence (AID 1092); details: hLULL1 lysate binding, 635 nm fluorescence, higher = more signal;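 also: probe is lysate of COS7 cells overexpressing human LULL1; score merges per-feature 667 nm fluorescence with signal-to-noise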
Sequence of Torsin-1A-interacting protein 2 (Homo sapiens) (Q8NFQ8 whole entry, looked up): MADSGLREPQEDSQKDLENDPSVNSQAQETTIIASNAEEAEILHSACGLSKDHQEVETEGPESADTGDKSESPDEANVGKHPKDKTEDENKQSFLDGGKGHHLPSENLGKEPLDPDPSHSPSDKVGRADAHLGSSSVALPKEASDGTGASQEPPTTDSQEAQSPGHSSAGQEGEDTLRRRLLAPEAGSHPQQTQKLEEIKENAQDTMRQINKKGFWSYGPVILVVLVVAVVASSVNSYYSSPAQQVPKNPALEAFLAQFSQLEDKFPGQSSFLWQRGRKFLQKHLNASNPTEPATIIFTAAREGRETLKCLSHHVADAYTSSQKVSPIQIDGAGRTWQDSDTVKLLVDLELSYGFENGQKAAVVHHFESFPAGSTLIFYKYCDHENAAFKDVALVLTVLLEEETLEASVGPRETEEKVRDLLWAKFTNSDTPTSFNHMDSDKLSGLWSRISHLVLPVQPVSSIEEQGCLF

[6] = E. coli growth modulation, two-sided OD650, primary screen, E. coli filamentation project, strain DRC41, 24 h (AID 1093); details: OD650, 24 h, higher = more signal, called active from +8 up or from −8 down;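 also: MC1000 strain lacking acrAB efflux and sulA so SOS filamentation is blocked; test concentration not given here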
[7] = small-molecule microarray binders of probe aLefty2, primary screen, biochemical, biotinylated probe, 635/667 nm fluorescence (AID 1094); details: higher = more signal;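 also: score merges spot fluorescence near 667 nm with spot signal-to-noise ratio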
[8] = test system: Noggin (protein binding on small-molecule microarray); assay: Noggin binders on small-molecule microarray, primary screen, biochemical, 635/667 nm fluorescence (AID 1095); details: 635 nm fluorescence, higher = more signal;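 also: score merges 667 nm feature fluorescence with signal to noise over triplicate slides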
[9] = target: Neurogenic locus notch homolog protein 3 (Homo sapiens) (UniProt Q9UM47); assay: NOTCH3 binders on small-molecule microarray, primary screen, biochemical, 635/667 nm fluorescence (AID 1096); details: NOTCH3 binding, 635 nm fluorescence, higher = more signal
Sequence of Neurogenic locus notch homolog protein 3 (Homo sapiens) (Q9UM47 whole entry, looked up): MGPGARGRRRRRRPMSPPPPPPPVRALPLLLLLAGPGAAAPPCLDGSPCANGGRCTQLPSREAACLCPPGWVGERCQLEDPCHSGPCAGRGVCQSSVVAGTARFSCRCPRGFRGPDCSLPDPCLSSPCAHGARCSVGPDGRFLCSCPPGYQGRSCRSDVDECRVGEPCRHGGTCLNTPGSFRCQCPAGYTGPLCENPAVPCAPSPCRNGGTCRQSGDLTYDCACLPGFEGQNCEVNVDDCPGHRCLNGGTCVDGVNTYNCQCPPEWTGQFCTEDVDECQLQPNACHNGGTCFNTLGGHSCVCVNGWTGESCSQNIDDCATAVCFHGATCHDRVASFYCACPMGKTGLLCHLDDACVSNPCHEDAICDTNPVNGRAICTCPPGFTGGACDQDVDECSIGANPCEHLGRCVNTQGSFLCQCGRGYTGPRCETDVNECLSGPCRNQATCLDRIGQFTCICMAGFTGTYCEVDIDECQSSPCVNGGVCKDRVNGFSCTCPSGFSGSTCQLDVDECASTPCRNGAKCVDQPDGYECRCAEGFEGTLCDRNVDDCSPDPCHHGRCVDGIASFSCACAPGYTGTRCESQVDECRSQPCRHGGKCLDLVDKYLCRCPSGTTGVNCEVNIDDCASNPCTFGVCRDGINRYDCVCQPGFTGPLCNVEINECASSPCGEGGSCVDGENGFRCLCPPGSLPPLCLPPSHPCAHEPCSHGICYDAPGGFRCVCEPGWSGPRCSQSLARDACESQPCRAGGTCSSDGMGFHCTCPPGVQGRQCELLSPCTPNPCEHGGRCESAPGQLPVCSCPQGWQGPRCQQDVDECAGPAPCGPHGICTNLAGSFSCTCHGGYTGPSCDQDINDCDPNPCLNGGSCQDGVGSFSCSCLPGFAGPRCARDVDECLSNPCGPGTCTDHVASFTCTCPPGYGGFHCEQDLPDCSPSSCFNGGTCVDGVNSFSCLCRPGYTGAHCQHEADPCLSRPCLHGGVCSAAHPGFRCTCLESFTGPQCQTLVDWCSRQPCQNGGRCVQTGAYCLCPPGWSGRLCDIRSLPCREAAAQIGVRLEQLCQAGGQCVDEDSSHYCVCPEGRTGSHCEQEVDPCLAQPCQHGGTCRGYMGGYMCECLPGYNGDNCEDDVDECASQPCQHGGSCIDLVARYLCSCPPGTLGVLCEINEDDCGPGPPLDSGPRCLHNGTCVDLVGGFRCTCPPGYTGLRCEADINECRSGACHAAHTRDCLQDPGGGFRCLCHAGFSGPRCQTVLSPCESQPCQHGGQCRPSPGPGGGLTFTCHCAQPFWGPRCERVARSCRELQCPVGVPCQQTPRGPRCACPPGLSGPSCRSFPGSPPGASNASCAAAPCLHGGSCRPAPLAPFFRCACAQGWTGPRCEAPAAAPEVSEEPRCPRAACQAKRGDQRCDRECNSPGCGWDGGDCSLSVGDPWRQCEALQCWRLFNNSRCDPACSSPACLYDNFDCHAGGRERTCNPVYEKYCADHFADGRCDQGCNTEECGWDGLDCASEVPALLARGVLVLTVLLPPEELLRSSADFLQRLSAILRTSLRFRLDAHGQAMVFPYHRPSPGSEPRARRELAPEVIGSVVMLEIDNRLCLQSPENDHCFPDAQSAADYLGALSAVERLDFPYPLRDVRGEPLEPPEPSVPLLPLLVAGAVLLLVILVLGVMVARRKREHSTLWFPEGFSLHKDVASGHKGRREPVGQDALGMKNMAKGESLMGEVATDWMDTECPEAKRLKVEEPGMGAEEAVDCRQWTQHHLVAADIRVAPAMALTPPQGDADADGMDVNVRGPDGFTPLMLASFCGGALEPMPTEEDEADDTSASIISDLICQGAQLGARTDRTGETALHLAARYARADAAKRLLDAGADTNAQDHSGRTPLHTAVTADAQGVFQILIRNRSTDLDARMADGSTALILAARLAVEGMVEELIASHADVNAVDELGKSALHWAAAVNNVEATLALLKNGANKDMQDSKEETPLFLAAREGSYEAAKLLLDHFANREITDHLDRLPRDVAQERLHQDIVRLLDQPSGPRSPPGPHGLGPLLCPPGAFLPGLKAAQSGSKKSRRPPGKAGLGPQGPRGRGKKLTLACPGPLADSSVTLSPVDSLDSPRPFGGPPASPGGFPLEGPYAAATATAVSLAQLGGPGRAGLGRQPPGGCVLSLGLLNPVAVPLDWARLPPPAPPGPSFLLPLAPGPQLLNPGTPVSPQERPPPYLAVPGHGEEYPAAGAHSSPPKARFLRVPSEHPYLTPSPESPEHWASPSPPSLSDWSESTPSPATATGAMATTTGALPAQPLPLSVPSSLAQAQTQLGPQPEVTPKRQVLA

[10] = small-molecule microarray binders of probe aEGFR, primary screen, biochemical, biotinylated probe, 635/667 nm fluorescence (AID 1097); details: higher = more signal;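 also: probe is a biotinylated anti-EGFR antibody binding compounds printed on slides; score combines fluorescence near 667 nm and signal to noise of each spot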
[11] = test system: Plasmodium falciparum Sir2 (PF13_0152, Sir2A); assay: pfSir2 binders on small-molecule microarrays, primary screen, biochemical, small-molecule microarray, 635 nm fluorescence (AID 1098); details: small-molecule microarray binding, fluorescence 635 nm; higher = more signal;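 also: score merges spot fluorescence intensity with its signal-to-noise ratio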
[12] = small-molecule microarray binders of probe aDKK1, primary screen, biochemical, biotinylated probe, 635/667 nm fluorescence (AID 1099); details: higher = more signal;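 also: score merges 667nm spot fluorescence with signal to noise across triplicate slides; reference of the scale not given here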
[13] = small-molecule microarray binders of probe aCHRDL2, primary screen, biochemical, biotinylated probe, 635/667 nm fluorescence (AID 1100); details: higher = more signal
[14] = splicing luciferase reporter signal modulators, primary screen, spliceosome inhibition project, cell-based, HEK293, splice +/- reporter (AID 1101); details: luminescence, 24 h, higher = more signal, called active from +8 up or from −8 down;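 also: HEK293 cells carrying a splicing-competent luciferase reporter gene; test concentration not given here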
[15] = target: Fibroblast growth factor 10 (Homo sapiens) (UniProt O15520); assay: FGF10 binders on small-molecule microarrays, primary screen, biochemical, small-molecule microarray, 635 nm fluorescence (AID 1102); details: FGF10 binding, fluorescence 635 nm, higher = more signal
Sequence of Fibroblast growth factor 10 (Homo sapiens) (O15520 whole entry, looked up): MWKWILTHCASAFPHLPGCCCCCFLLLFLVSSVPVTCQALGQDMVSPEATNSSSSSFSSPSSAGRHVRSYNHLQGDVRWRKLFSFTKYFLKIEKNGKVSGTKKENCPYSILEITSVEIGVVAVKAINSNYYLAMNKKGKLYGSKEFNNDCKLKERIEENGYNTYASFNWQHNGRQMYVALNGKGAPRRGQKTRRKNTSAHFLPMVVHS

[16] = test system: glycogen synthase kinase-3 (GSK3A per assay name; protocol says GSK3B); assay: GSK3 binders on small-molecule microarrays, primary screen, biochemical, small-molecule microarray, 635 nm fluorescence, GSK3A (AID 1103); details: small-molecule microarray binding, fluorescence 635 nm; higher = more signal; also: the record names both GSK3A and GSK3B
[17] = target: Epidermal growth factor receptor (Homo sapiens) (UniProt P00533); assay: EGFR binders on small-molecule microarrays, primary screen, biochemical, small-molecule microarray, 635 nm fluorescence (AID 1104); details: EGFR binding, higher = more signal;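 also: score merges 667 nm emission intensity with spot signal to noise over triplicate slides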
Sequence of Epidermal growth factor receptor (Homo sapiens) (P00533 whole entry, looked up): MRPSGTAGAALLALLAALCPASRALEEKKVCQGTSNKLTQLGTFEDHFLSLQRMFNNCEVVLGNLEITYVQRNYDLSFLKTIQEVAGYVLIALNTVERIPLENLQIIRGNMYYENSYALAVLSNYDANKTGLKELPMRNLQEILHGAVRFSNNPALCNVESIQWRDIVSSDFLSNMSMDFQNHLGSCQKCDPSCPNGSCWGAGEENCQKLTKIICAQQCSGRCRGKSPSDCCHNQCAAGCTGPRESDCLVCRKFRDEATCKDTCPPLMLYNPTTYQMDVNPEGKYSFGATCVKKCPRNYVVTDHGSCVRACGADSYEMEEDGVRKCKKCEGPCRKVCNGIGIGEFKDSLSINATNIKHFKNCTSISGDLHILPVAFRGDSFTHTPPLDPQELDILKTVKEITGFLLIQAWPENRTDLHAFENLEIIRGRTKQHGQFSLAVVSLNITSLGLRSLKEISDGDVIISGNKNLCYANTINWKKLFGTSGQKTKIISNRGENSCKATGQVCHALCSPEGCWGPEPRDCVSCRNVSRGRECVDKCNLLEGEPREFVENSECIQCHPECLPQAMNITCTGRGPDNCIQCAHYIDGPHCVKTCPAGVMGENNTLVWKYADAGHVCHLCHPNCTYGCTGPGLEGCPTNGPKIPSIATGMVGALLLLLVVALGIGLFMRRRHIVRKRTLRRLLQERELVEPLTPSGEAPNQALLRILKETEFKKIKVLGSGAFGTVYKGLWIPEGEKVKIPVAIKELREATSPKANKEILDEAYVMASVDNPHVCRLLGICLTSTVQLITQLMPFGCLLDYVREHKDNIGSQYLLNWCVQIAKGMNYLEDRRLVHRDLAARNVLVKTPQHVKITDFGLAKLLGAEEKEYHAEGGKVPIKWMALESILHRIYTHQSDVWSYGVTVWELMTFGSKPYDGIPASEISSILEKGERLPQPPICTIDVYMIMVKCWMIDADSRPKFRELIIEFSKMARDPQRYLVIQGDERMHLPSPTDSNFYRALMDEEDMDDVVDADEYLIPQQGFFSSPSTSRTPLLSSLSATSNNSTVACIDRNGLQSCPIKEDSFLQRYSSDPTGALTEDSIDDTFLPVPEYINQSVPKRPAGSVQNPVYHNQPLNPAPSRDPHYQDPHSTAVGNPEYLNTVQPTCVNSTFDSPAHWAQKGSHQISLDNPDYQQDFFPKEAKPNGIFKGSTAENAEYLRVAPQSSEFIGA

[18] = target: Follistatin-related protein 3 (Homo sapiens) (UniProt O95633); assay: FSTL3 binders on small-molecule microarrays, primary screen, biochemical, small-molecule microarray, 635 nm fluorescence (AID 1105); details: FSTL3 binding, higher = more signal;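 also: score merges emission near 667 nm and signal to noise per printed spot across three slides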
Sequence of Follistatin-related protein 3 (Homo sapiens) (O95633 whole entry, looked up): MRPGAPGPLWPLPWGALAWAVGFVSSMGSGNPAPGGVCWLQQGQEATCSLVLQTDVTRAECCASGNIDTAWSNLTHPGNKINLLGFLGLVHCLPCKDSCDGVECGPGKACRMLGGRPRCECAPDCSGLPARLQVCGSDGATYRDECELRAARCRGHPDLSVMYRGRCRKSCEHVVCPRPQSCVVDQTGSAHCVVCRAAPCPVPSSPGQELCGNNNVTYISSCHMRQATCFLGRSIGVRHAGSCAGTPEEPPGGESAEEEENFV

[19] = target: Dickkopf-related protein 1 (Homo sapiens) (UniProt O94907); assay: DKK1 binders on small-molecule microarrays, primary screen, biochemical, small-molecule microarray, 635 nm fluorescence scan (AID 1106); details: DKK1 binding, higher = more signal;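 also: score merges emission near 667 nm with signal to noise over three replicate slides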
Sequence of Dickkopf-related protein 1 (Homo sapiens) (O94907 whole entry, looked up): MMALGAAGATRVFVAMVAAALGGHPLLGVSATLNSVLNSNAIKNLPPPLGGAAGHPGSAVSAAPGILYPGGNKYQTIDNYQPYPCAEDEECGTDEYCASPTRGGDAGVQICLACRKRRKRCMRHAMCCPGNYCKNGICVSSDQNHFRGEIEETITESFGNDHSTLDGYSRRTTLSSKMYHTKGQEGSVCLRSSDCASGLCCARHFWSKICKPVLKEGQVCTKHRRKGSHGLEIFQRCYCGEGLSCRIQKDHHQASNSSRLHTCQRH

[20] = test system: Inhibin beta A chain (activin A); assay: INHBA (activin A) binders on microarrays, primary screen, biochemical, small-molecule microarray, 635 nm fluorescence scan (AID 1107); details: small-molecule microarray binding, higher = more signal;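 also: mouse activin A protein probed at 4.33 µg/mL on printed slides; score merges bound-protein fluorescence near 667 nm with spot signal-to-noise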

| SMILES | composite z-score [1] | z-score [2] | z-score [3] | z-score [4] | composite z-score [5] | z-score [6] | composite z-score [7] | composite z-score [8] | composite z-score [9] | composite z-score [10] | composite z-score [11] | composite z-score [12] | composite z-score [13] | z-score [14] | composite z-score [15] | composite z-score [16] | composite z-score [17] | composite z-score [18] | composite z-score [19] | composite z-score [20] |
| --- | --- | --- | --- | --- | --- | --- | --- | --- | --- | --- | --- | --- | --- | --- | --- | --- | --- | --- | --- | --- |
| COC(=O)[C@@]1(Cc2ccccc2)[C@H]2c3cc(C(=O)N(C)C)n(CCN4CNCC4=O)c3C[C@H]2CN1C(=O)c1ccccc1 | 0.304 | 0.258 (inactive) | 0.707 (inactive) | 0.1 (inactive) | 1.42 | -0.0469 (inactive) | 0.96 | -0.652 | 0.0743 | 0.385 | 1.59 | 1.38 | 1.31 | 1.25 (inactive) | -0.243 | -0.604 | -1.71 | -0.618 | -1.59 | 0.433 |
| C=CCOC(=O)[C@H]1[C@@H]2C(=O)O[C@@H](c3ccccc3)[C@@H](c3ccccc3)N2[C@@H](c2ccc(OCCOC(=O)[C@@H]3C[C@@H]4C(=O)N[C@@H](CCCCN(C)C)C(=O)N4[C@@H]3c3ccc(O)cc3)cc2)[C@]12C(=O)Nc1ccccc12 | 1.55 | 0.693 (inactive) | -2.78 (inactive) | 0.436 (inactive) | 2.57 | -1.6 (inactive) | 0.253 | 1.7 | 1.05 | -0.0177 | 0.913 | 0.173 | 0.0016 | -0.311 (inactive) | 1.03 | 1.32 | 0.961 | 1.43 | 1.27 | -0.471 |
| O=C1NC(=O)C2C1C=CC(C(O)c1c(F)cccc1Cl)N2Nc1ccc(Cl)cc1Cl (stereo not given) | 0.0621 | -20.9 (active) | -1.98 (inactive) | 1.65 (inactive) | 3.2 | -3.22 (inactive) | 0.319 | -0.836 | 0.53 | 0.0069 | 1.49 | 1.4 | 1.41 | 1.57 (inactive) | 0.185 | 0.249 | -0.391 | 0.0256 | -0.367 | 1.29 |
| C[C@]1(C(=O)NC2CC2)c2ccccc2C(=O)N(Cc2ccccc2)[C@H]1c1ccc(CO)cc1 | -1.09 | -0.653 (inactive) | -1.75 (inactive) | -0.785 (inactive) | -0.488 | 1.84 (inactive) | -0.0873 | -0.918 | -1.59 | -0.278 | 1.13 | 0.432 | 0.951 | -0.502 (inactive) | -1.01 | -0.84 | -1.12 | -0.761 | -0.594 | -0.0478 |
| COC(=O)[C@@]1(Cc2ccc(F)cc2)[C@H]2c3cc(C(=O)N(C)C)n(Cc4cc(F)cc5c4OCOC5)c3C[C@H]2CN1C(=O)c1ccccc1 | 1.17 | -1.23 (inactive) | 0.446 (inactive) | 1.78 (inactive) | 3.32 | -0.375 (inactive) | 0.44 | 0.378 | 1.04 | 0.118 | 0.743 | 1.25 | 1.25 | -1.26 (inactive) | 0.87 | 0.427 | 0.105 | 0.913 | -0.171 | 0.677 |
